Source: PubChem BioAssay AID504725 (Broad Institute, 2011)
Potency and affinity values are given separately. Activity calls are given as the source filed them. How the calls were made is not given here.

target: KSHV LANA C-terminal domain (residues 932-1162) binding to LBS DNA (UniProt O40947); assay: KSHV LANA DNA-binding disruption – biochemical, fluorescence polarization, cherry-picked samples, dose response (AID 504725); conditions: MBP-C-LANA / FAM-LBS DNA fluorescence polarization, percent change from plate compound-well median; series mostly up to 35 µM

outcome, inactive:
Cc1cccc(NC(=O)CN2C(=O)NC(C)(c3ccc4ccccc4c3)C2=O)n1 (stereo not drawn)
CN(Cc1cnc2nc(N)nc(N)c2n1)c1ccc(C(=O)NC(CCC(=O)O)C(=O)O)cc1 (stereo not drawn)
CN1CCN(C(=S)c2ccc(N(C)C)cc2)CC1
CCOC(=O)CCCn1c(C)nc(=O)c(-c2ccccc2)c1C
O=C(CN1CC[C@@]2(O)CCCC[C@H]2[C@@H]1c1ccc(F)cc1)NCc1ccco1
NNc1nc(-c2ccccc2)cs1
CC(C)(C)OC(=O)N1CCC[C@H]1c1nnc(SCc2cccc(Cl)c2)o1
Cc1ccsc1/C=N/NC(=O)Cc1ccc(Cl)cc1
Cc1ccc(C)c(OCC(=O)N(Cc2nnc(-c3ccccc3Cl)o2)C2CC2)c1
CC(C)c1ccc(CNc2ccc([N+](=O)[O-])cn2)cc1
COc1ccc(N=C2SC(CC(=O)Nc3ccccc3)C(=O)N2Cc2ccco2)cc1 (stereo not drawn)
O=C(OCc1ccccc1)N1C=CC2CC1c1c(Cl)cccc12 (stereo not drawn)
CCCCn1c(N)c(N(CCOC)C(=O)c2cc(C)oc2C)c(=O)[nH]c1=O
Nc1nc(-c2ccc(C(=O)O)cc2)cs1
COC(=O)C1=COC(C)C2CN3CCc4c([nH]c5ccccc45)C3CC12 (stereo not drawn)
O=C(N/N=C\c1ccc([N+](=O)[O-])o1)c1cncc(Br)c1
COc1ccc(C2(CNC(=O)CCC(=O)O)CCCC2)cc1OC
CCN(C(=O)COC(=O)c1ccc([N+](=O)[O-])o1)C1CCCCC1
